Source: PubChem BioAssay
Sampled rows, rich in hits. Any-hit rate of the full collection: about 3.2%.
GALK inh = galactokinase (human) inhibition; Potency, µM (highest dose often 57.5 µM), for the others: top-dose activity change, negative = inhibition, hits mostly inhibitors; 270,000 tested, 0.007% active; P51570; Purified GALK, Kinase-Glo residual ATP luminescence; note: potency is the fitted concentration of half-maximal effect; % is set by controls: 0 for no effect and ±100 for the full control effect
Target sequence (P51570 whole entry, looked up): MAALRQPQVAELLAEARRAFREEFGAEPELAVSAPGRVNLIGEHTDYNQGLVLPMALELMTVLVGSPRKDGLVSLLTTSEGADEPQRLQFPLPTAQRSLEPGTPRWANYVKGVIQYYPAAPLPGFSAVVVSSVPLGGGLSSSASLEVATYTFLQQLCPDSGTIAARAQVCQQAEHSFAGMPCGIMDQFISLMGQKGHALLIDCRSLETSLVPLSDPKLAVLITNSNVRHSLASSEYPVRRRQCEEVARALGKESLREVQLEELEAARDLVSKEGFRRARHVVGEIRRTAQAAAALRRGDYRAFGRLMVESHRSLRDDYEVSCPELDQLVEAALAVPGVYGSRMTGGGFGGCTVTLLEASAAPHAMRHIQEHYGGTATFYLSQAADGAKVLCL
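GALK at 5 nM final was combined with compound, 35 uM ATP and 100 uM galactose in HEPES pH8.0 with MgCl2 and DTT. The reaction ran one hour at room temperature before luminescent ATP detection.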
PLK1 PBD block = inhibitors of human PLK1 polo-box domain binding; P53350; Plk1 PBD binding of FITC phosphopeptide, fluorescence polarization; AID 720504; Potency, µM, without a hit: max response, negative = inhibition, actives largely listed as inhibitors; 360,000 tested, 2.8% active; note: potency is the fitted concentration of half-maximal effect; series mostly up to about 57 µM; % is set by controls: 0 for no effect and ±100 for the full control effect; nearly all actives have a fitted effect of over 65% in size
USP1 inh = inhibitors of human USP1/UAF1 deubiquitinase. O94782. recombinant USP1/UAF1, Ub-Rhodamine cleavage fluorescence. Potency, µM (highest dose often 57.1 µM), without a hit: at the highest dose activity change, negative = inhibition, most hits filed as inhibitors. 390,000 tested, 0.23% active. AID 743255; note: potency is the fitted concentration of half-maximal effect; % is set by controls: 0 for no effect and ±100 for the full control effect; nearly all actives have a fitted effect of over 60% in size
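USP1/UAF1 complex (1 nM) preincubated 15 min at room temperature with compound, then Ub-Rho substrate (150 nM final) added. Kinetic fluorescence at 480/540 nm over 6 reads at 60 s intervals; 50 mM HEPES pH 7.8, 0.5 mM EDTA, 0.1 mg/ml BSA, 1 mM TCEP, 0.01% Tween-20.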
VDR inhibitor = blocks the human vitamin D receptor | VDR-SRC2-3 peptide fluorescence polarization, 2 h | Potency, µM, for inactives: max response, negative = inhibition, actives largely listed as inhibitors | 400,000 tested, 0.93% active; note: potency is the fitted concentration of half-maximal effect; % is set by controls: 0 for no effect and ±100 for the full control effect
Target sequence (P11473 whole entry, looked up): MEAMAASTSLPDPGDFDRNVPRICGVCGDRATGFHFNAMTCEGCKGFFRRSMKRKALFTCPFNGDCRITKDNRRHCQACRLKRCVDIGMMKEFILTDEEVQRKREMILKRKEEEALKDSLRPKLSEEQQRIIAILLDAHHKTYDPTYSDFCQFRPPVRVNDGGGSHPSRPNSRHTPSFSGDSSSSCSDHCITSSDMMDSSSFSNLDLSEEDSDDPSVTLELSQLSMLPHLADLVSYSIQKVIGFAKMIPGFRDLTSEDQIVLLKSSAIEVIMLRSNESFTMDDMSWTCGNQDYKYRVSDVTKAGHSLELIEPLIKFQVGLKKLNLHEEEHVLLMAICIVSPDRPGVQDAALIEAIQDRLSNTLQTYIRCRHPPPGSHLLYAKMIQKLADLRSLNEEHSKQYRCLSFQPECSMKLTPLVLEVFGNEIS
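VDR–SRC2-3 interaction, FP format. Cmpds 23 nl via pintool, brief spin, 2 h ambient incubation.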
USP2a inh = blocks human ubiquitin-specific protease USP2a. Potency, µM (highest dose often 38.3 µM), inactives show top-dose activity change, negative = inhibition, actives largely listed as inhibitors. USP2 core, Ub-CHOP2 coupled fluorogenic reporter, 485/531. 330,000 tested, 0.01% active. AID 463254. O75604;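 note: potency is the fitted concentration of half-maximal effect; plate controls were DMSO wells for no effect and full inhibition by NEM control for full effect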
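USP2 core (10nM final) preincubated 30min RT with compound in 20mM Tris-HCl pH 8.0, 2mM CaCl2, 2mM beta-mercaptoethanol, 0.05% CHAPS; 25nM Ub-CHOP2 plus 25nM reporter substrate added, fluorescence (Ex485/Em531) read after 60min.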
FBPA coupling cs = coupling enzyme interference in Giardia aldolase counter-screen | coupling enzyme system counterscreen, AmpLite Red fluorescence | activity change, negative = inhibition, % at 58.2 µM, hits read low | 290,000 tested, 0.67% active; in the data active = activity change below about -30%; note: % is set by controls: 0 for no effect and ±100 for the full control effect
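Counterscreen of the coupled detection system alone, without aldolase: glyceraldehyde-3-phosphate coupling enzymes plus AmpLite Red readout. Compounds at 57.5 uM final, 10 min RT preincubation, 20 min RT reaction, fluorescence 525/598 nm.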
VDR inh confirm = confirmation of human vitamin D receptor inhibitors; shares compounds with VDR inhibitor; VDR-coactivator inhibition assay, qHTS confirmation; Potency, µM, actives largely listed as inhibitors; 840 tested, 89% active; AID 602199; note: potency is the fitted concentration of half-maximal effect
VDR FP fluor = blocks human VDR-coactivator binding in fluorescein assay | shares compounds with VDR inhibitor | VDR-coactivator binding, fluorescein fluorescence polarization | Potency, µM (titrated, usually from 57.1 µM), for the others: at the highest dose activity change, negative = inhibition, hits mostly inhibitors | 840 tested, 48% active | AID 602200; note: potency is the fitted concentration of half-maximal effect
VDR bla = inhibits human VDR in beta-lactamase reporter cells | Potency, µM (titrated, usually from 46.1 µM), without a hit: top-dose activity change, negative = inhibition, hits mostly inhibitors | AID 602202 | 840 tested, 23% active | VDR beta-lactamase reporter cells, FRET ratio; cells co-treated with VDR agonist LG190178 | shares compounds with VDR inhibitor; note: potency is the fitted concentration of half-maximal effect; % is set by controls: 0 for no effect and ±100 for the full control effect
VDR viability = counter-screen for vitamin D receptor inhibitors: cytotoxicity | shares compounds with VDR inhibitor | 840 tested, 18% active | cytotoxicity counter-screen, cell viability, qHTS | AID 602204 | Potency, µM (series often up to 48.3 µM), for the others: at the top dose activity change, negative = cytotoxicity, hits mostly cytotoxic;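 note: potency is the fitted concentration of half-maximal effect; plate controls were DMSO for no effect and high-concentration cycloheximide for full effect; nearly all actives have a fitted effect of over 75% in size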
The depositor's hits bear a star; ? = inconclusive; nt = no result shown. Unless noted, calls come from the whole dose curve; as a rule, active = well fitted curve in the direction sought with a large enough effect; inconclusive = small, poorly fitted or top-dose-only effect, or another doubt; inactive = no such curve, though single readings can be large; an effect the other way counts as inactive or inconclusive.

SMILES	GALK inh	PLK1 PBD block	USP1 inh	VDR inhibitor	USP2a inh	FBPA coupling cs	VDR inh confirm	VDR FP fluor	VDR bla	VDR viability
COc1cc(/C=C2\C(=O)ON=C2c2ccc(Cl)cc2)ccc1O	nt	?	-15%	?	nt	nt	7.1*	?	?	-11%
S=C(NCc1ccccc1)Nc1ccc(Cl)cc1	5%	5%	-11%	7%	0%	1	nt	nt	nt	nt
CC(C)CN1C(=O)c2ccc(C(=O)Nc3ccc(O)cc3C(=O)O)cc2C1=O	-6%	-5%	-6%	-9%	10%	6	nt	nt	nt	nt
O=C(NCc1ccc2c(c1)OCO2)c1nc(S(=O)(=O)Cc2ccccc2)ncc1Cl	-3%	?	-5%	22µM*	0%	nt	9.5*	?	18µM*	?
CCOc1cc(/C=C2\CN(C)C/C(=C\c3ccc(O)c(OCC)c3)C2=O)ccc1O	-8%	-9%	-27%	?	2%	0	18*	?	2.9µM*	27µM*
CCOC(=O)/C(=C/c1ccc(OC(F)F)cc1)C1=Nn2c(nnc2-c2ccc(Cl)cc2)SC1	nt	?	-23%	8.9µM*	nt	nt	3.4*	3.5µM*	?	21µM*
Fc1cccc(Cl)c1CNc1ccc(N2CCCC2)cc1	0%	21µM*	-24%	50µM*	1%	-17	12*	13µM*	-16%	?
CC(C)(C)NC(=O)C(c1ccc(-c2ccccc2)cc1)N(C[C@H]1CC[C@@H]([C@@H]2CC[C@H](CO)O2)O1)C(=O)c1ccccc1F (stereo partly specified)	nt	-3%	-26%	27%	-7%	nt	nt	nt	nt	nt
COc1ccc(C2C(C#N)=C(N)SC(N)=C2C#N)cc1OC	-1%	-22%	-21%	-26%	2%	-25	nt	nt	nt	nt
CCCc1cc(C(=O)Nc2sc(C(C)=O)c(C)c2C(=O)OCC)no1	3%	?	-22%	-11%	0%	-1	nt	nt	nt	nt
O=C1/C(=C/c2ccc(O)cc2)COc2ccccc21	2%	-4%	-10%	?	1%	3	nt	nt	nt	nt
O=C(COC(=O)c1cc(-c2ccco2)nc2ccccc12)NCc1ccccc1	1%	-16%	-20%	-11%	1%	2	nt	nt	nt	nt
O=C(NCCc1ccccc1)C(=O)NCC1OCCN1S(=O)(=O)c1ccc(Br)cc1 (stereo unspecified)	-5%	3%	-16%	-16%	1%	nt	nt	nt	nt	nt
CCC1CCCCN1S(=O)(=O)c1ccc(NC(=O)c2nc(S(C)(=O)=O)ncc2Cl)cc1 (stereo unspecified)	0%	12µM*	-21%	20µM*	-7%	0	6*	3.2µM*	12µM*	9.2µM*
O=C(/C=C/c1ccc([N+](=O)[O-])cc1)c1cccs1	5%	?	-18%	?	-1%	1	?	7.1µM*	?	-9%
CC(C)(C)c1ccc(C(=O)CC(Sc2ccc(Cl)cc2)C(=O)O)cc1 (stereo unspecified)	4%	11µM*	?	10µM*	-1%	22	11*	3.2µM*	-29%	?
COCCn1c(C)cc(C(=O)COC(=O)c2cncc(Br)c2)c1C	0%	-9%	-12%	2%	2%	2	nt	nt	nt	nt
O=C(c1ccc(Cl)c(Cl)c1)N1CCC(=O)N([C@H](COCc2ccccc2)Cc2ccccc2)CC1	nt	-1%	nt	nt	nt	nt	nt	nt	nt	nt
CCOCCCNCc1ccc(OC)c(OC)c1	-1%	-3%	0%	0%	0%	-1	nt	nt	nt	nt
Cc1ccc(CS(=O)(=O)c2ncc(Cl)c(C(=O)Nc3nnc(C(C)C)s3)n2)cc1	4%	?	?	13µM*	1%	10	6.7*	3.2µM*	9.2µM*	18µM*
COc1ccc(OCc2cc(C(=O)N(C)CC3CCCCO3)no2)c(Cl)c1 (stereo unspecified)	3%	-7%	-12%	2%	1%	0	nt	nt	nt	nt
Cc1ccc(C(C[N+](=O)[O-])n2nc(C)cc2C)cc1 (stereo unspecified)	-2%	17µM*	-19%	79µM*	1%	2	13*	8.9µM*	?	?
COc1cc(/C=C2\SC(N)=NC2=O)ccc1OCC(=O)Nc1ccc(C)cc1	0%	3%	-22%	15%	3%	1	nt	nt	nt	nt
Cc1ccc(C(C[N+](=O)[O-])Sc2ccc(N)cc2)cc1 (stereo unspecified)	0%	6.7µM*	-26%	13µM*	4%	3	7.5*	?	?	?
Cc1ccc(NC(=O)CN2C(=O)N/C(=C/c3ccc(C)o3)C2=O)cc1	nt	3%	1%	?	5%	-3	nt	nt	nt	nt
SMILES	GALK inh	PLK1 PBD block	USP1 inh	VDR inhibitor	USP2a inh	FBPA coupling cs	VDR inh confirm	VDR FP fluor	VDR bla	VDR viability
COc1ccc(C(=O)/C=C/C(=O)N(CC(=O)NC2CCCCC2)Cc2ccccc2)c(O)c1	4%	5.3µM*	-11%	28µM*	-8%	1	12*	?	13µM*	?
O=C(CSc1nnc(C2COc3ccccc3O2)o1)N1CCN(c2ccccc2)CC1 (stereo unspecified)	-1%	1%	-23%	-10%	0%	0	nt	nt	nt	nt
COc1ccc(C(CNC(=O)c2c(C)nn(Cc3ccc(C)cc3)c2Cl)N2CCOCC2)cc1 (stereo unspecified)	nt	-17%	3%	-8%	0%	nt	nt	nt	nt	nt
C/C(=N\NC(=O)CNc1cccc2ccccc12)c1ccccc1	0%	-2%	-22%	-15%	1%	-1	nt	nt	nt	nt
COc1ccc(CN2[C@@H](CC(C)=O)c3ccc(/C=C/C(C)=O)cc3S2(=O)=O)cc1	nt	-9%	-20%	79µM*	nt	nt	5*	?	?	?
Cc1ccc(CSc2nc(-c3ccccc3C)nc3c2Cc2c(CO)cnc(C)c2O3)cc1	nt	nt	?	16%	nt	nt	nt	nt	nt	nt
CCN(CC)c1ccc(N)cc1	nt	4%	-32%	-6%	2%	nt	nt	nt	nt	nt
O=C(C[n+]1csc2ccccc21)c1cccc([N+](=O)[O-])c1	nt	nt	nt	nt	nt	nt	?	?	5%	22%
CCC1C/C(=C\c2cccnc2)C(=O)/C(=C/c2cccnc2)C1 (stereo unspecified)	-2%	-17%	?	22µM*	2%	-1	5.3*	3.5µM*	5.8µM*	21µM*
CCOC(=O)c1sc2nccc(N(C)C)c2c1N=CNOCc1ccccc1	-1%	-4%	-22%	-4%	-2%	-2	nt	nt	nt	nt
